# Compound activity (PubChem BioAssay)
# HT1080 IDH1KD tx: HT-1080 IDH1 knockdown cell toxicity (counter line); HT-1080 IDH1 knockdown viability, ATP luminescence, 48 h; hit rate 2% among 360,000; Potency, µM (series often up to 46.1 µM), for the others: at the highest dose activity, negative = toxicity, usual class: cytotoxic; AID 686971;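 also: 0% = DMSO wells and -100% = cell-free medium wells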
#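 Knockdown cells (IDH1KD HT-1080) received compounds 2 h after plating at 750 cells/well and were kept 48 h at 37 °C in 5% FBS RPMI. A CellTiter-Glo luminescence read gave % activity for curve fitting.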
# TGFb SMAD3 inh: TGF-b pathway inhibition; Potency, µM (series often up to 46.1 µM), without a hit: at the highest dose activity, negative = inhibition, hits mostly inhibitors; hit rate 1.2% among 410,000; HepG2 CAGA-GFP TGF-b/SMAD3 reporter, GFP fluorescence, 18 h; TGF-beta stimulated, 500 pg/mL final; also: % is scaled to controls: 0 for no effect and ±100 for the full control effect; nearly all actives have a fitted effect of over 65% in size
#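 HEPG2 CAGA-GFP reporter cells (1000/well, DMEM with 1% FBS) received compounds, then recombinant TGF-beta at 500 pg/mL final for 18 hours at 37 degrees C. Per-cell GFP summed per well was normalised to unstimulated and stimulated DMSO controls before curve fitting.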
# ATXN viability: cell viability loss in ATXN counter-screen | Potency, µM (top dose mostly 56.7 µM), actives largely listed as cytotoxic | AID 651635 | hit rate 0.49% among 400,000 | S2 cells (HEK-293 line with an ATXN2-luciferase reporter) viability, CellTiter-Fluor protease fluorescence, 24 h; also: nearly all actives have a fitted effect of over 40% in size
# ATXN2 expr inh: inhibitors of ATXN2 expression | HEK-293 ATXN2-luciferase reporter, luminescence, 24 h | Potency, µM (doses to about 57 µM), for inactives: top-dose activity change, negative = inhibition, hits mostly inhibitors | hit rate 0.72% among 360,000 | AID 1745845; also: % is scaled to controls: 0 for no effect and ±100 for the full control effect; nearly all actives have a fitted effect of over 55% in size
#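 ATXN2-luciferase reporter cells (luciferase flanked by upstream and downstream ATXN2 gene portions) were treated 24 h at 37 °C with compounds at up to 57 uM. SteadyGlo luminescence gave expression; GF-AFC fluorescence gave viability.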
# HT1080NT lethal: kills 2HG-producing HT-1080-NT fibrosarcoma cells; AID 686970; hit rate 1.6% among 360,000; HT-1080-NT fibrosarcoma viability, CellTiter-Glo ATP luminescence, 48 h; Potency, µM (titrated, usually from 46.1 µM), for the others: at the top dose activity, negative = less viability, usual class: cytotoxic;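 also: NT is the 2HG producing partner of a matched IDH1 knockdown line; 0% = DMSO-treated cells and -100% = media-only wells without cells; nearly all actives have a fitted effect of over 55% in size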
#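 Viability by CellTiter-Glo luminescence after 48 h compound exposure at 37C of HT-1080-NT cells (750/well, RPMI, 5% FBS). % activity scaled between DMSO wells and medium-only wells, then curve-fitted and categorized by curve class.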
# HepG2 viability: kills HepG2 cells in TGF-b inhibitor counter-screen | HepG2 CAGA-GFP viability, ATP luminescence, 18 h | AID 588856 | hit rate 0.76% among 410,000 | Potency, µM (titrated, usually from 46.1 µM), for the others: at the top dose activity change, negative = cytotoxicity, hits mostly cytotoxic
#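 HepG2 CAGA-GFP cells (1000/well, DMEM with 1% FBS) received compound, then TGF-beta at 500 pg/mL final, and were incubated 18 hours at 37 degrees C. Viability was read by CellTiter-Glo luminescence. Media-only wells were set as complete cell-killing and DMSO as no toxicity.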
# Numbers without * were called inactive; i = inactive; u = inconclusive; x = no result shown; ! = not active in a repeat; [ ] = remark or other dose. Hits are enriched below; roughly 3.8% of the tested compounds scored in any of these assays. Calls follow the shape of the dose curve; as a rule, active = well fitted curve in the direction sought with a large enough effect; inconclusive = small, poorly fitted or top-dose-only effect, or another doubt; inactive = no such curve, though single readings can be large; an effect the other way counts as inactive or inconclusive. Potency is read from the fitted curve at half-maximal effect.
SMILES,HT1080 IDH1KD tx,TGFb SMAD3 inh,ATXN viability,ATXN2 expr inh,HT1080NT lethal,HepG2 viability
CCCC(c1c(C)n(C)n(-c2ccccc2)c1=O)c1c(C)n(C)n(-c2ccccc2)c1=O,u,-6.0%,i,-1.3%,1.7%,11.2µM*
CC(NC(=S)Nc1ccc(OC(F)F)c(Cl)c1)C(C)(C)C (stereo not drawn),u,12.6µM*,i,14.4%[11.3 µM],u,-36.1%
CCCCN(CCCC)CCNC(=O)Cn1nc(CC)n2c(cc3sc(C)cc32)c1=O,x,0.0%,x,x,x,-9.5%
Cc1c(C(=O)NCC(C)(C)N2CCOCC2)cnn1-c1ncc2c(n1)-c1ccccc1CC2,x,x,i,x,x,x
CC(C)CN(CC(C)C)c1ccc(/C=C/c2nc3ccccc3s2)cc1,x,-21.7%,x,x,x,-18.7%
CC(C)=CCc1cc(-c2oc3cc(O)cc(O)c3c(=O)c2O)ccc1O,-8.5%,u,i,9.5%,-0.6%,-45.5%
C=CCc1c(C)nc(-c2ccccc2)nc1N/N=C/c1ccccc1,-0.5%,u,i,x,-1.4%,-48.6%
Cc1cc2ncn(/N=C/c3ccc([N+](=O)[O-])o3)c2cc1C,7.94µM*,2.51µM*,i,u,-6.4%,12.6µM*
Nc1nn(-c2ccccc2)c(N)c1N=Nc1ccc2c(c1)OCO2,6.51µM*,-13.9%,u,66.1%,18.4µM*,-0.1%
Cc1cccc(N2CCN(C(=O)N3CCOCC3)CC2)c1C,u,-1.7%,i,-27.4%,16.4µM*,5.2%
COc1cc(CN2CCCC(n3cc(C(=O)N4CCCCC4)nn3)C2)cc2c1OCO2 (stereo not drawn),x,x,i,x,x,x
CCOC(=O)/C(=N\Nc1ccc(Cl)cc1)c1csc(Nc2ccccc2)n1,u,u,u,1.7%,u,11.2µM*
COc1ccccc1-c1cc2c(c(OC)c1)OCCN(CCC(C)c1ccc(C)o1)C2 (stereo not drawn),x,x,i,x,x,x
CCN(CC)CCOc1ccc(Br)cc1,3.5%,2.5%,i,-10.5%,7.1%,-3.2%
Cc1ccccc1C(O)c1ccncc1 (stereo not drawn),4.5%,-3.1%,i,-5.2%,23.8%,17.8µM*
COC(=O)[C@@H]1CCCN1Cc1ccc2c(c1)CN(Cc1cccn1-c1ncccn1)CCO2,x,x,i,x,x,x
NC(Cc1ccc(Cl)cc1)c1csc(Nc2ccc(C(=O)c3ccccc3)cc2)n1 (stereo not drawn),u,11.2µM*,x,u,u,10µM*
CCOc1ccc(NC(=O)c2c(Nc3ccccc3C)sc(C(=O)c3ccccc3)c2N)cc1,x,u,i,3.2%,x,-40.9%
Cn1cnc([N+](=O)[O-])c1S(=O)(=O)c1cccc(Cl)c1,u,u,x,u,u,-107.1%
O=C(c1ccc(Nc2nccc(-c3cc4ccccc4s3)n2)cc1)N1CCC(N2CCCC2)CC1,x,x,x,19.3µM*,x,x
COc1cccc(CN2CCC2(C)C(=O)Nc2cccc(Oc3ccccc3)c2)c1F (stereo not drawn),6.51µM*,u,i,-23.1%,u,-1.3%
C=CC[C@@H](CC(=O)N(CCO)Cc1ccccc1)C(=O)N[C@H](COC(=O)[C@H](CC=C)CC(=O)OC(C)(C)C)Cc1c[nH]c2ccccc12,u,u,22.4µM*,u,-27.0%,-1.9%
COc1ccc(C=O)cc1COc1ccc2c(c1)OCO2,23.1µM*,4.7%,i,73.7%,u,-3.2%
Cc1ccc(S(=O)(=O)N2CCCCC2)cc1NC(=O)COC(=O)c1cccc(O)c1,2.9%,9.3%,i,x,0.1%,11.2µM*
O=C(c1oc2ccccc2c1CSCc1ccccc1)N1CCN(c2ncccn2)CC1,-7.5%,15.8µM*,i,u,10.0%,-42.0%
O=C1N[C@@H](c2ccccc2)COC(=O)[C@@H](Cc2ccc(F)cc2)CC/C=C/C[C@H]1CC(=O)N(CCO)Cc1ccccc1,u,u,u,-15.9%,u,-27.4%
CC(=O)C1=C(c2ccc(Cl)c(Cl)c2)N(C(C)=O)n2cnnc2S1,x,5.62µM*,x,x,x,-93.7%
Cc1cnn(CCC(=O)NNC(=S)Nc2cccc(Cl)c2)c1,0.708µM*,-17.0%,i,8.0%,0.794µM*,3.3%
c1ccc(-c2cn3nc4c(nc3n2)CCCC4)cc1,u,-1.2%,x,5.62µM*,u,-31.4%
FC(F)Oc1ccc(NC(=S)NCc2ccccc2)cc1Cl,u,u,i,u,u,-49.0%
